Test results: publication PMC4336329 (PLoS ONE, 2015)
The campaign covered roughly 310,000 compounds. About 2,200 (0.71%) showed an effect of 50% or more. The effect is printed as a negative number. The sample holds strong results, similar compounds and a random draw of the others, so the mix is not that of the screen.

These compounds were tested against human ether-à-go-go-related gene (hERG) potassium channel (human, UniProt Q12809) (assay: primary screen, population patch clamp on CHO cells stably expressing hERG; higher = less effect of the substance).
Description: Briefly, Chinese hamster ovary (CHO) cells stably expressing the hERG channel were dislodged from tissue culture flasks and dispensed into PPC plates. […] During the recording, background leak currents were estimated by a 100 ms step to -80 mV from an initial holding potential of -70 mV and subtracted from the subsequent current measurement. The campaign was conducted in two phases using slight differences in recording protocol. In the first phase, the initial voltage pulse used a 100 ms step to -30 mV from a holding potential of -70 mV, a 2 s conditioning step to +25 mV, and a 2 s test step to -30 mV. During the second phase of the screen, the potential during the conditioning step was raised to +45 mV. In both phases of the campaign, a secondary voltage pulse was applied using the same parameters as the second phase initial pulse. The initial and secondary pulses were applied in the absence of compound, and upon application of 1 μM and 10 μM test concentrations. Small molecule effects on hERG current density were quantified by […].

Sequence of human ether-à-go-go-related gene (hERG) potassium channel (Q12809 whole entry, looked up): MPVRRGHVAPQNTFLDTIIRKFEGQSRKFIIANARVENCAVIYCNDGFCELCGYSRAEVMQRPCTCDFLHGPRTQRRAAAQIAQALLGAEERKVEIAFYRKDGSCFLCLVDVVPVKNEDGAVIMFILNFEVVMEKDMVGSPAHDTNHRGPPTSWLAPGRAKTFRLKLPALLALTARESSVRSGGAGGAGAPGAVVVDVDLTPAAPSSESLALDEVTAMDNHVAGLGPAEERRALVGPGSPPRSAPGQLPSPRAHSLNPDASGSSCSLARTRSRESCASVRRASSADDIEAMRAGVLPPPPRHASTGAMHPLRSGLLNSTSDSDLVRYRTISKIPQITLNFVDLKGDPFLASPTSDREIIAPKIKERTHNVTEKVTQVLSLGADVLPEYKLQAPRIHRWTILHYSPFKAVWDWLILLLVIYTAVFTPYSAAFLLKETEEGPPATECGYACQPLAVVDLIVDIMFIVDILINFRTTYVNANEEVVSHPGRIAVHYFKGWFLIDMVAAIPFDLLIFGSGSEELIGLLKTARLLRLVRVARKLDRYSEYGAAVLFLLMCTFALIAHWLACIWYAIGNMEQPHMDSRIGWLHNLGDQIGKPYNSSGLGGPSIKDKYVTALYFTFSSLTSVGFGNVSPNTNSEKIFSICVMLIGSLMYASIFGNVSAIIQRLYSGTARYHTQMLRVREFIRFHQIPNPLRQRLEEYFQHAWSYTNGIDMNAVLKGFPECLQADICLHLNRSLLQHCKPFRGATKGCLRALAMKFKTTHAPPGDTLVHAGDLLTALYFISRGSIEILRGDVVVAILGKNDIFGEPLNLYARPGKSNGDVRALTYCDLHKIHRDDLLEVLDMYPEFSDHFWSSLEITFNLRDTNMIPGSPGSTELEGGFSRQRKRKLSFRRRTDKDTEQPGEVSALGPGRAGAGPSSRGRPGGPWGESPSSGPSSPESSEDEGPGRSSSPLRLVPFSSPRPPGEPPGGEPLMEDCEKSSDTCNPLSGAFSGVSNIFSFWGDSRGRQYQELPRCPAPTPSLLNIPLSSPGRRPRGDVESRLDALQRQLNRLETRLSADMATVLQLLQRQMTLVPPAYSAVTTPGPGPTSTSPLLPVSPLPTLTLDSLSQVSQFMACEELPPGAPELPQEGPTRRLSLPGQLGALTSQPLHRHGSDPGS

Structure (SMILES)	hERG current change (%, negative = inhibition) at 1uM
Cl.c1ccc2c(c1)nc1n2CCN1CCN1CCCC1	18.3%
N=c1c(S(=O)(=O)c2ccc(Cl)cc2)cc2c(=O)n3ccccc3nc2n1Cc1ccco1	14%
Cc1cc(C)c2c(CN3CCN(Cc4ccc5c(c4)OCO5)CC3)cc(=O)oc2c1	-50.3%
O=C(COC(=O)c1ccccn1)NC(=O)c1ccccc1	-5.45%
COc1ccc(OCCN2CCN(C(=O)c3ccc(OC(F)F)c(OC)c3)CC2)cc1	-62.6%
CCC(=O)Nc1ccc(N2CCOCC2)c(S(=O)(=O)Nc2ccc(Cl)cc2)c1	11.9%
CC(C)c1ccc2c(c1)[C@H]1OCC[C@H]1[C@@H](c1cccs1)N2	4.11%
CCCC(=O)Nn1cnc2c(c1=O)C1(CCCCC1)Cc1ccccc1-2	7.68%
O=C(NCc1ccc(Cl)cc1)C(=O)NCC1OCCN1C(=O)c1cccs1 (stereo not drawn)	3.06%
CCOc1ccc(CN(C)C(C)C(=O)NCc2ccccc2)cc1 (stereo not drawn)	-21.7%
Cc1cccc(N(C(=O)c2nsc(Cl)c2Cl)C(C(=O)NC2CCCC2)c2ccc(O)cc2)c1C (stereo not drawn)	10.1%
CC1CN(S(=O)(=O)c2cccc(C(=O)NCC3COc4ccccc4O3)c2)CC(C)O1 (stereo not drawn)	0.895%
CCn1c(SCC(=O)Nc2cc(NC(C)=O)ccc2OC)nnc1-c1cccnc1	7.42%
O=C(CCCN1C(=O)/C(=C\c2cccs2)SC1=S)NNC(=O)c1ccncc1	4.39%
COc1ccc(C(=O)C2CCCN(Cc3c(O)cccc3OC)C2)cc1OC (stereo not drawn)	-7.05%
O=C(/C=C/c1cccc([N+](=O)[O-])c1)N1CCN(Cc2ccccc2)CC1	-20.3%
O=C(/C=C/c1cccc(F)c1)Nc1cc(S(=O)(=O)N2CCOCC2)ccc1N1CCCC1	0.626%
CNc1nc2cc([N+](=O)[O-])c([N+](=O)[O-])cc2nc1NC	-3.16%
CCN(CC)CCCN(C(=O)c1ccc(OC)cc1)c1nc(-c2ccc(OC)cc2)cs1	-15.5%
COc1ccc(Cl)cc1S(=O)(=O)Oc1ccc(NC(C)=O)cc1	-58.8%
O=S(=O)(Nc1cc(F)ccc1F)c1cccc2nonc12	-61%
O=C(NCCNc1ccccc1[N+](=O)[O-])c1cc(F)c(F)cc1Cl	-2.68%
CCC(=O)N1CCN(CCN=CC2=C(O)CC(c3ccc(OC)cc3)CC2=O)CC1 (stereo not drawn)	8.12%
CC(=O)Nc1ccc(Nc2c3c4c(cccc4n(C)c2=O)C(=O)c2ccccc2-3)cc1	10.6%

Structure (SMILES)	hERG current change (%, negative = inhibition) at 1uM
CCN(CC)S(=O)(=O)c1cccc(-c2nnc(SCCOc3ccccc3)o2)c1	12.4%
CCn1c(SCC(=O)Nc2ccccc2OC)nc(O)cc1=O	10%
N=c1c(C(=O)NCC2CCCO2)cc2c(=O)n3ccccc3nc2n1C1CCCCC1 (stereo not drawn)	-79.2%
COc1ccc(S(=O)(=O)n2nc(OC(=O)C3CCCCC3)cc2N)cc1	9.89%
CC1CC(C)CN(Cc2nc(N)nc(Nc3ccc4ccccc4c3)n2)C1 (stereo not drawn)	-61.1%
Cc1ccc(C)c(NC(=S)N2CCN(CCO)CC2)c1	5.15%
CN(CCc1ccccn1)Cc1ccc(Cl)cc1Cl	-54.1%
Cc1cccn2c(=O)c3cc(C(=O)NC4CCCC4)c(=N)n(Cc4ccc(F)cc4)c3nc12	-19.4%
Cc1ccccc1OCC(O)Cn1c(=N)n(Cc2ccccc2)c2ccccc21.Cl (stereo not drawn)	-48.4%
Cc1cc2oc(=O)cc(CN3CCN(Cc4ccc5c(c4)OCO5)CC3)c2cc1C	0.724%
Cl.Fc1cccc(Nc2c3c(nc4ccccc24)CCC3)c1	-9.35%
COc1ccc(CCC(=O)N2CCN(c3ccccc3)CC2)cc1OC	13.5%
O=C(Nc1ccnn1C1CCN(CC2CC=CCC2)CC1)c1ccccc1Cl (stereo not drawn)	-37.8%
COc1ccc(CCn2c(=N)c(C(=O)NCC3CCCO3)cc3c(=O)n4cccc(C)c4nc32)cc1 (stereo not drawn)	-88.1%
O=C(CNC(=O)c1ccc(Cl)cc1)OCC(=O)c1ccccc1	-0.984%
CCN(CC)/C(N)=N/c1nc(C)cc(C)n1	3.23%
O=C(Nc1ccc(Cl)cc1)N(CCCN1CCOCC1)Cc1cccs1	-55%
Cc1ccccc1N/N=C1\CCCNC1=O	6.51%
CCOc1ccc(NC(=O)CN2CCN(CC(=O)Nc3ccccc3OC)CC2)cc1	-30.9%
CCCNC(=O)C1(CC2CC(c3ccccc3)=NO2)CCN(C(=O)CCCCCBr)CC1 (stereo not drawn)	-5.35%
Nc1nnc(SCC(=O)OCc2ccccc2)s1	14.4%
CC(C)Oc1cccc(C(=O)C2CCCN(C3CCOCC3)C2)c1 (stereo not drawn)	-5.96%
C=C1CC2C3CC[C@@]4(OCOC45COCO5)[C@@]3(C)C(O)CC2[C@@]2(C)CCC(=O)C=C12 (stereo partly drawn)	13.6%
O=C(NCCS(=O)(=O)NCc1ccccn1)c1ccccc1	8.81%

Structure (SMILES)	hERG current change (%, negative = inhibition) at 1uM
O=C(O)CC1SC(=O)N(CC(=O)c2ccccc2)C1=O (stereo not drawn)	8.06%
CCn1c(SCC(=O)NCCc2ccccc2)nnc1C(C)C	12%
CCOc1ccc(N(CC(=O)OC)S(=O)(=O)c2ccc(OC)c(OC)c2)cc1	-0.463%
O=S(=O)(NCC(c1ccc2c(c1)OCO2)N1CCOCC1)c1ccc(Br)cc1 (stereo not drawn)	12.6%
O=C(N/N=C/c1cccc([N+](=O)[O-])c1O)C(O)(c1ccccc1)c1ccccc1	18.6%
CCC1CCCCN1CCCNC(=O)C1CCC(CNS(=O)(=O)c2c(C)cc(C)cc2C)CC1 (stereo not drawn)	-3.19%
CCN1/C(=C/c2ccc3cc(C)ccc3[n+]2CC)Sc2ccc3sccc3c21.[I-]	10.9%
CCN(CC)CCNc1ncnc2c1[nH]c1ccc(OC)cc12	-42.6%
CCCn1c(N2CCN(C(=O)/C=C/C(=O)O)CC2)nc2ccccc21	14.7%
C#CCN(N(C)c1ncc(C(F)(F)F)cc1Cl)S(=O)(=O)c1ccc2ccccc2c1	14.3%
CC(C)C(=O)Nc1ccc(NC(=O)c2ccccn2)cn1	12.6%
COc1ccc(/C=C2\Oc3cc(OC(=O)N4CCOCC4)ccc3C2=O)cc1	3.7%
CC(NS(=O)(=O)c1cccc(S(=O)(=O)c2ccccc2)c1)C(=O)O (stereo not drawn)	7.71%
O=C(Nc1cccc(F)c1)N1CCC(n2c(=O)[nH]c3ccccc32)CC1	2.25%
COc1ccc(-c2cc(C(=O)N3CCN(C(=O)c4ccco4)CC3)[nH]n2)cc1	-12.7%
COc1cc(CN2CCC(Cc3ccccc3)CC2)cc(OC)c1OC.O=C(O)C(=O)O	-12%
OCCNC(=S)NCCc1ccccc1	9.19%
COC(C(=O)Nc1ccc(S(=O)(=O)Nc2ccc(F)cc2)cc1)c1ccccc1 (stereo not drawn)	7.53%
Cc1ccc(C(=O)N/C(=C\c2sccc2C)C(=O)NCc2ccncc2)cc1	-1.07%
CSc1ccc(CN2CCC(n3nccc3NC(=O)c3ccccc3C)CC2)cc1	-83.8%
O=C(CN1CCN(S(=O)(=O)N2CCCCCC2)CC1)Nc1ccc(F)cc1	-75.1%
N=c1c(C(=O)NC2CCCCC2)cc2c(=O)n3ccccc3nc2n1CCc1ccccc1	-88.1%
CCCN(c1ccc(OCC)cc1)S(=O)(=O)c1ccc2c(c1)CCN2C(=O)CCC(=O)O	12.5%
COc1ccc(CCNC(=O)c2ccc3c(=O)n(Cc4ccco4)c(=S)[nH]c3c2)cc1OC	13.6%

Structure (SMILES)	hERG current change (%, negative = inhibition) at 1uM
O=c1c2ccccc2[nH]c(=S)n1CCCN1CCN(c2ccccc2)CC1	14%
O=C1CC2(CCN(C(=O)C3CC(=O)N(c4ccc(F)cc4)C3)CC2)Oc2ccccc21 (stereo not drawn)	-73.6%
CCC(C(=O)NN1C(=O)c2ccccc2C1=O)c1ccccc1 (stereo not drawn)	13.8%
O=C(Nc1ccc(-c2csc(Nc3ccccc3)n2)cc1)c1cc([N+](=O)[O-])cc(C(F)(F)F)c1	4.72%
COc1ccc(/C(C)=N/Nc2ccc(C(=O)O)cc2)cc1OC.O=S(=O)(O)O	11.7%
O=c1[nH]c(CN2CCN(C/C=C/c3ccccc3)CC2)nc2ccccc12	-52.6%
CCC(=O)Nc1cccc(C(=O)Nc2nccs2)c1	8.98%
COC(=O)c1ccc(-c2nc(O)c(C)s2)cc1	9.1%
CC(=O)Nc1ccc(CNc2ncnc3ccc(-c4c(C)noc4C)cc23)cc1	11.5%
COc1cccc(N2CCN(C(=O)c3nc4nc(C)cc(C)n4n3)CC2)c1	8.37%
O=C(CCCC(=O)N1CCN(c2ccc([N+](=O)[O-])cc2)CC1)c1ccccc1	-66%
CCN(CC(=O)NCc1ccc(Cl)cc1)C(=O)CCc1ccccc1	-19.8%
Cl.Oc1ccc2c3c1O[C@H]1c4[nH]c5ccccc5c4C[C@@]4(O)[C@@H](C2)N(CC2CC2)CC[C@]314	-29.7%
Cn1c(=O)c(Nc2ccc(Cl)cc2)c2c3c(cccc31)C(=O)c1ccccc1-2	14.9%
CCOC(=O)C1(CCOc2ccccc2)CCN(Cc2cccc(OCCO)c2)CC1	-84.4%
Cc1ccc(N2C(=O)C3CC(c4ccccc4)=C4C5C=CC(C6C(=O)N(c7ccc(C)cc7C)C(=O)C56)C4C3C2=O)c(C)c1 (stereo not drawn)	3.95%
COc1ccc(CCn2c(=N)c(C(=O)NCC3CCCO3)cc3c(=O)n4cccc(C)c4nc32)cc1OC (stereo not drawn)	-87.1%
CCc1ccccc1NC(=O)CN1CCN(CC(=O)Nc2ccc(-c3ccccc3)cc2)CC1	-7.45%
COC(=O)c1ccc(CN2CCCC(C(=O)c3ccccc3OC)C2)cc1 (stereo not drawn)	-6.6%
Cn1c(=O)[nH]c(=O)c2c1nc(N1CCN(Cc3ccccc3)CC1)n2CCCc1ccccc1	-22%
Cc1ccc(S(=O)(=O)N/N=C/c2cc(Br)c(C)o2)cc1	8.23%
CC(C)CCC(CCN1CCOCC1)c1ccc2c(c1)OCO2.Cl (stereo not drawn)	-76.8%
O=C(/C=C/c1ccccc1Cl)N1CCN(c2ncccn2)CC1	7.12%
CCc1nn(CC(=O)NCCCN2CCc3ccccc3C2)c(=O)c2cc3sccc3n12	-53.8%
